Compound activity (PubChem BioAssay)
HTT cytoprotect – qHTS Multiplex Assay to Identify Dual Action Probes in a Cell Model of Huntington: Cytoprotection (ATP). PC12 HTT-Q103 induced, cytoprotection, ATP luminescence, 40 h. actives 0.14% (n = 230,000). Potency, µM (series often up to 56.4 µM), inactives show cytoprotection (ATP increase), most hits filed as activators; note: potency is the fitted concentration of half-maximal effect; % of control where 0% means no effect; nearly all actives have a fitted effect of over 45% in size
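Stable PC12 Q103-GFP cells in serum-supplemented, phenol red-free DMEM; induction by tebufenozide at 100 nM final; compound dose series; cell viability quantified luminescently from ATP.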
IMPase Li cell – qHTS Assay for Identifying the Cell-Membrane Permeable IMPase Inhibitors: Potentiation with Lithium. CHO-M1 cells, IP1 TR-FRET (IP-One), carbachol + lithium. Potency, µM (doses to about 59.4 µM), inactives show at the top dose activity, negative = IMPase inhibition, usual class: inhibitors. actives 0.35% (n = 210,000);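 note: IP1 builds up when IMPase is blocked and the TR-FRET signal falls; potency is the fitted concentration of half-maximal effect; plate controls were basal vehicle for no effect and high inhibitor control for full effect; nearly all actives have a fitted effect of over 50% in size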
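IP1 accumulation measured by competitive TR-FRET in lysed CHO-M1 cells after 30 min compound exposure at 37C, with a small lithium addition to potentiate weak responses. Hill-equation AC50 from ratio and donor-channel data.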
ALDH1A1 inh – qHTS Assay for Inhibitors of Aldehyde Dehydrogenase 1 (ALDH1A1); Aldehyde dehydrogenase 1A1 (Homo sapiens), P00352; Purified ALDH1A1, NADH fluorescence, propionaldehyde substrate; Potency, µM (highest dose often 75.3 µM), inactives show at the highest dose activity, negative = inhibition, hits mostly inhibitors; actives 7.3% (n = 220,000); AID 1030, 2008; active = well fitted inhibition curve with a large enough effect, not every such curve was filed as active; inconclusive = small, poorly fitted or top-dose-only effect, or another doubt; inactive = no such curve, though single readings can be large or run the other way;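 note: potency is the fitted concentration of half-maximal effect; plate controls were no enzyme wells and a reference inhibitor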
Target sequence (P00352 whole entry, looked up): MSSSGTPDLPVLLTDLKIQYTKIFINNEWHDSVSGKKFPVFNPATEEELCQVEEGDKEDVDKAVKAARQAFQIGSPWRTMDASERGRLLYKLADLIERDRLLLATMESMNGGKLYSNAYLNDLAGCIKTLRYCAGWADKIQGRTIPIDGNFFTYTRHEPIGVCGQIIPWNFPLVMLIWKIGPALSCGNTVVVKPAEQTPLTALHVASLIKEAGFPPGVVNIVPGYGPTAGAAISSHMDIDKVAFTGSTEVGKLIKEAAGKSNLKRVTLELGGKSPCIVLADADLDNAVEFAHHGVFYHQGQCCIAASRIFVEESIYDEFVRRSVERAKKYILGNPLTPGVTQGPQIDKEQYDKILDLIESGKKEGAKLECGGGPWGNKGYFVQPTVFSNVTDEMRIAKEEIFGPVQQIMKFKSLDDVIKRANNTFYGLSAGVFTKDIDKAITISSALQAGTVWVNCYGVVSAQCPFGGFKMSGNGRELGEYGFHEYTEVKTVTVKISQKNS
HPGD block – qHTS Assay for Inhibitors of HPGD (15-Hydroxyprostaglandin Dehydrogenase). 15-hydroxyprostaglandin dehydrogenase [NAD(+)] (Homo sapiens), P15428. purified HPGD, NADH fluorescence kinetic, PGE2 substrate. Potency, µM, without a hit: top-dose activity change, negative = inhibition, actives largely listed as inhibitors. actives 4.3% (n = 150,000); active = well fitted inhibition curve with a large enough effect, not every such curve was filed as active; inconclusive = small, poorly fitted or top-dose-only effect, or another doubt; inactive = no such curve, though single readings can be large or run the other way; note: potency is the fitted concentration of half-maximal effect; % is set by controls: 0 for no effect and ±100 for the full control effect
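NADH formation kinetics: reaction with 30 uM PGE2 and 1 mM NAD+ (final), 20 nM enzyme, Tris-HCl pH 8 with Tween 20, after 15 min compound preincubation at room temperature. Fluorescence change, last versus first of five reads.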
IMPase cell inh – qHTS Assay for Identifying the Cell-Membrane Permeable IMPase Inhibitors | Inositol monophosphatase 1 (Rattus norvegicus), P97697 | CHO-M1 cells, IP1 accumulation, HTRF TR-FRET ratio | inhibition (IP1 accumulation), % at 46.1 µM | 120,000 tested, under 10 active; active = well fitted curve in the direction sought with a large enough effect in the signal ratio, not every such curve was filed as active; inconclusive = small, poorly fitted or top-dose-only effect, or a change in a side signal; inactive = no such curve, though single readings can be large or run the other way; the % refers to the signal ratio;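 note: cells stimulated with carbachol in lithium chloride buffer; plate controls were DMSO basal wells for no effect and reference inhibitor wells for full effect; higher means more IMPase inhibition seen as more IP1 and lower FRET ratio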
Target sequence (P97697 whole entry, looked up): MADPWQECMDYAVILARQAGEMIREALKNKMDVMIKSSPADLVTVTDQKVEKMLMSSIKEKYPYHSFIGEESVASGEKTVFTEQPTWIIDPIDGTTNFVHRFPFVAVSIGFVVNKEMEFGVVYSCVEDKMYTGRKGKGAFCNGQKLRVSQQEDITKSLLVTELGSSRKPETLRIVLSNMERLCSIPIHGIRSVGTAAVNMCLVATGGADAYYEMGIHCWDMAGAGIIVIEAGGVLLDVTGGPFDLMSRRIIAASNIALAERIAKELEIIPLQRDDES
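Elevated IP1 in lysates lowers TR-FRET signal (665/620 ratio and 620 channel reported). Cells were CHO-M1, given carbachol (50 uM as added) plus 50mM LiCl, pH 7.4, 30 min, 37C; compounds titrated up to 46 uM; AC50 by Hill equation.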
HTT aggregate – qHTS Multiplex Assay to Identify Dual Action Probes in a Cell Model of Huntington: Aggregate Formation (GFP) | PC12 HttQ103-GFP aggregates, Acumen cytometry, 40 h | Potency, µM (titrated, usually from 46.1 µM), for inactives: at the highest dose activity change, negative = inhibition, most hits filed as inhibitors | actives 1.1% (n = 220,000) | AID 1688, 2009; note: potency is the fitted concentration of half-maximal effect; % is set by controls: 0 for no effect and ±100 for the full control effect; nearly all actives have a fitted effect of over 60% in size
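Multiplexed with ATP-based cell death, this channel scores GFP aggregates in PC12 cells expressing inducible HTTex1-Q103-GFP. Induction used 100 nM tebufenozide; compounds were tested in concentration series.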
* hit, by the source's call; ? = inconclusive; nt = not tested or not shown; [ ] = dose if it differs, or a comment. In the library only some 9.4% were active in any assay of this set; here they are far more common. Unless noted, calls come from the whole dose curve; as a rule, active = well fitted curve in the direction sought with a large enough effect; inconclusive = small, poorly fitted or top-dose-only effect, or another doubt; inactive = no such curve, though single readings can be large; an effect the other way counts as inactive or inconclusive.

SMILES	HTT cytoprotect	IMPase Li cell	ALDH1A1 inh	HPGD block	IMPase cell inh	HTT aggregate
CCCc1cc(-c2n[nH]c(=S)n2C(C)c2ccccc2)cs1 (configuration not stated)	9%	29%[38.3 µM]	?	13µM*	7	?
O=C(NNS(=O)(=O)c1ccc(C(=O)NC2CCCC2)cc1)c1ccncc1	3%	-1%	2.8µM*	nt	nt	15%
Cc1ccc(S(=O)(=O)Nc2cc(C)c(O)c(S(=O)(=O)c3ccc(C)cc3)c2)cc1	-19%	11%[38.3 µM]	0.63µM*	-11%	-3	?
CCCCc1nc2sc3c(SCC(=O)NCc4ccco4)ncnc3c2c2c1CCC2	-24%	5µM*	-7%	-13%	?	?
COc1ccc(C)cc1-n1nnnc1SCn1nnc2ccccc2c1=O	16%[10 µM]	4%[38.3 µM]	18µM*	-15%	8	?
CN(C)c1ccc(-c2cc(-n3ccnc3)ncn2)cc1	-44%	-14%	?	?	nt	nt
CC1(C)OC(=O)C(=CNc2ccccc2F)C(=O)O1	-1%	18%[38.3 µM]	?	-7%	-7	16%
CCCOc1cccc(C2c3c(oc4ccc(F)cc4c3=O)C(=O)N2c2nc(C)c(C(C)=O)s2)c1 (configuration not stated)	nt	nt	nt	nt	2	nt
Cc1ccc(/C=N/Nc2ccc3ccccc3n2)o1	-164%	-4%	?	nt	nt	13µM*
O=C(O)c1cc(NN=Nc2ccc(Br)cc2)cc([N+](=O)[O-])c1	-23%[10 µM]	nt	6.3µM*	nt	nt	23%[9.22 µM]
CC(C)NC(=S)N=Nc1c(O)[nH]c2ccc([N+](=O)[O-])cc12	-22%[10 µM]	24%	10µM*	nt	nt	-18%
CSc1ccc(S(=O)(=O)N2CCN(Cc3ccc4c(c3)OCO4)CC2)cc1	-17%[10 µM]	8%	14µM*	-3%	1	2%
CO[C@H]1/C=C/O[C@@]2(C)Oc3c(C)c(O)c4c(O)c(c(/C=N\N5CCN(C6CCCC6)CC5)c(O)c4c3C2=O)NC(=O)/C(C)=C\C=C\[C@H](C)[C@H](O)[C@@H](C)[C@@H](O)[C@@H](C)[C@H](OC(C)=O)[C@@H]1C	-65%	nt	nt	nt	nt	-32%
COc1ccc(-c2cc(C(=O)Oc3ccc(C)c(C)c3)c3ccccc3n2)cc1	nt	nt	nt	nt	-13	nt
CCOC(=O)C1(CC2CCCCO2)CCN(S(=O)(=O)c2ccc(C)s2)CC1 (configuration not stated)	-13%[10 µM]	14%	20µM*	nt	nt	-2%[9.22 µM]
N#CCCCSc1nnc(CSc2nc3ccccc3s2)n1-c1ccccc1	5%	16%[38.3 µM]	-2%	-7%	7	?
O=C(c1ccccc1)N1N=C(c2ccco2)CC1c1cccs1 (configuration not stated)	-15%[10 µM]	11%	?	nt	nt	-2%[9.22 µM]
CCc1cc(C(=O)NNC(=S)Nc2ccccc2C)cs1	-22%[10 µM]	3%	25µM*	-17%	-7	-7%
O=[N+]([O-])c1ccc(CN2CCN(c3ccc4ccccc4n3)CC2)cc1	-13%	-5%	0%	nt	nt	-6%
CSc1nsc(/C=C/Nc2ccc(Cl)cc2)c1C#N	-15%	-25%[38.3 µM]	7.9µM*	-24%	5	-19%
COc1cccc(OCCCCn2c(-c3ccc(Cl)cc3)nc3ccccc3c2=O)c1	nt	nt	nt	nt	7	nt
COc1ccccc1C(=O)NCc1ccc2c(c1)OCO2	-18%	-6%[38.3 µM]	-1%	14µM*	-16	-3%
CCn1c2ccccc2c2cc(/C=N/O)ccc21	nt	-7%	-1%	nt	nt	?
CCn1c2ccccc2c2cc(/C=N/n3c(-c4cc(C)[nH]n4)n[nH]c3=S)ccc21	9%[10 µM]	nt	13µM*	nt	nt	-3%[9.22 µM]
COc1ccc(NC(=O)CCCSc2nc(-c3ccco3)cc(C(F)(F)F)n2)cc1	nt	nt	nt	nt	-9	nt
SMILES	HTT cytoprotect	IMPase Li cell	ALDH1A1 inh	HPGD block	IMPase cell inh	HTT aggregate
c1cncc(-c2cccnc2)c1	-9%	14µM*	?	-13%	-2	-4%
COCCn1c(C)cc(C2=NNC(=Nc3ccc(Cl)cc3Cl)SC2)c1C	?	5%[38.3 µM]	25µM*	-11%	1	0%
O=C(N/N=C/c1coc2ccccc2c1=O)c1cn(-c2ccccc2)nc1-c1ccccc1	6%[10 µM]	-8%	3.2µM*	-15%	-5	3%
O=C(O)C1CCN(C(=O)CCc2ccccc2)CC1	-10%[10 µM]	nt	3%	nt	nt	-15%[9.22 µM]
CCCCNc1nc(C)nc2c1nc(-c1ccccc1)n2CCCN1CCCCC1C (configuration not stated)	-52%	14%	?	?	nt	nt
CC(C)(C)Cc1nnc(NC(=O)CN2C(=O)c3ccccc3C2=O)s1	20%[10 µM]	16%	22µM*	nt	nt	21%[9.22 µM]
CN(Cc1ccco1)c1ncncc1-c1cccc(C#N)c1	-3%	23%	-9%	nt	nt	nt
O=C(CSc1ccccc1Cl)c1ccco1	-27%	8%[38.3 µM]	-4%	-20%	5	-5%[9.22 µM]
CCn1c2ccccc2c2nnc(SCC(=O)Nc3cc(C)on3)nc21	19%[10 µM]	11µM*	-13%	-19%	?	14%
COc1ccc(NCC(=O)Nc2ccc(Br)cc2F)c(OC)c1	-15%[10 µM]	nt	1.6µM*	nt	nt	-14%[9.22 µM]
COc1cc2cc(C(c3nnnn3C3CCCC3)N3CCCCC3)c(=O)[nH]c2cc1OC (configuration not stated)	-5%	14%[38.3 µM]	?	-22%	-13	-26%
COc1ccccc1N1CCN(Cc2nc(-c3ccc(F)cc3)oc2C)CC1	-37%	25%	0.4µM*	nt	nt	5%
COc1ccc(NC(=O)CSc2nc3ccccc3c(=O)n2CCC(=O)N2CCCCC2)cc1	11%	0%[38.3 µM]	16µM*	-5%	-3	2%
O=C1SC(SC(=Nc2ccccc2)Nc2ccccc2)C(=O)N1c1ccccc1 (configuration not stated)	nt	-1%	25µM*	-12%	nt	15%
Cc1ccc2nc(NC(=O)c3ccco3)sc2c1	-135%	-8%[38.3 µM]	5%	-19%	-1	-14%
CC1CCN(C(=S)Nc2ccc(F)cc2)CC1	18%[0.074 µM]	5%	0%	-5%	nt	-6%
